Source: PubChem BioAssay
Calls of active or inactive are those of the source.

What was measured:
[1] = system: Human papillomavirus type 1a protein E7 (residues 44-93); assay: HPV1a E7 fragment binders on microarrays, primary screen, biochemical, small-molecule microarray, residues 44-93, 635 nm fluorescence (AID 1108); conditions: small-molecule microarray binding, fluorescence 635 nm; higher = more signal;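 further: E7 fragment applied at 1 µg/mL in TBST for 1 h at 4 C; score combines spot fluorescence with its signal to noise ratio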
[2] = modulators of HCV replicon luciferase signal, primary screen, HCV replication inhibitor project, Huh7 cells, luciferase reporter (AID 1109); conditions: 48 h, higher = more signal;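 further: huh7 hepatoma cells harbouring a luciferase neomycin HCV replicon reporter; luciferase luminescence as measure of HCV replicon replication; test concentration not given here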
[3] = molecular target: Left-right determination factor 2 (Homo sapiens) (UniProt O00292); assay: LEFTY2 binders on small-molecule microarrays, primary screen, biochemical, small-molecule microarray, 635 nm fluorescence scan (AID 1110); conditions: LEFTY2 binding, higher = more signal
[4] = molecular target: Calmodulin-1 (Homo sapiens) (UniProt P0DP23); assay: CALM1 binders on microarrays, EGTA buffer, profiling panel, biochemical, small-molecule microarray, Cy5-labelled CALM1 (AID 1111); conditions: Cy5-CALM1 binding fluorescence, higher = more signal;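 further: labelled calmodulin applied in Tris saline Tween buffer holding calcium plus EGTA and DTT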
[5] = molecular target: Calmodulin-1 (Homo sapiens) (UniProt P0DP23); assay: calcium-bound CALM1 binders on microarrays, profiling panel, artefact control for SMM control-protein annotation, biochemical, small-molecule microarray, Cy5-labelled CALM1, plus calcium (AID 1112); conditions: Cy5-CALM1 binding fluorescence, higher = more signal;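 further: score merges spot fluorescence with signal to noise from triplicate slides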
[6] = small-molecule microarray binders of probe aWnt5a, primary screen, biochemical, biotinylated probe, 635/667 nm fluorescence (AID 1113); conditions: higher = more signal;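 further: score merges 667 nm fluorescence intensity with signal-to-noise per printed feature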
[7] = small-molecule microarray binders of probe aShh, primary screen, biochemical, biotinylated probe, 635/667 nm fluorescence (AID 1114); conditions: higher = more signal;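 further: probe is biotin-labelled aShh protein from a stem cell growth factor screen; measures binding of labelled protein to compounds printed on the slide; score merges feature fluorescence at 667 nm with signal-to-noise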
[8] = small-molecule microarray binders of probe aNog, primary screen, biochemical, biotinylated probe, 635/667 nm fluorescence (AID 1115); conditions: higher = more signal;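 further: probe is biotinylated aNog protein used at 0.15 µg/mL for 1 h at 4 C; z-score combines 667 nm fluorescence of each spot with its signal to noise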
[9] = molecular target: Torsin-1A-interacting protein 1 (Homo sapiens) (UniProt Q5JTV8); assay: LAP1 binders from COS7 cell lysate, primary screen, small-molecule microarray, 635/667 nm fluorescence (AID 1116); conditions: COS7-hLAP1 lysate binding, 635 nm fluorescence, higher = more signal
[10] = molecular target: Alpha-bungarotoxin (Bungarus multicinctus) (UniProt P60615); assay: alpha-bungarotoxin binders on microarray, profiling panel, artefact control for SMM control protein annotation, biochemical, small-molecule microarray, Alexa647 label, 635/667 nm fluorescence (AID 1117); conditions: alpha-BTX-A647 binding fluorescence, higher = more signal
Albumin (Bos taurus) = Albumin (Bos taurus) (UniProt P02769); assay: bovine serum albumin binders on microarray, profiling panel, artefact control for SMM control protein annotation, biochemical, small-molecule microarray, Alexa647 label, 635/667 nm fluorescence (AID 1118); conditions: BSA-A647 binding, fluorescence 635 nm, higher = more signal;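 further: score merges 667 nm emission intensity and signal-to-noise per printed compound spot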
[11] = small-molecule microarray binders of probe aXIP, primary screen, biochemical, NeuroSMM set, 635/667 nm fluorescence (AID 1119); conditions: higher = more signal, called active from +8 up or from −8 down;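 further: probe is the protein aXip251-270 applied at 1 µg/mL to compound-printed slides; binding of probe to printed compounds measured as 667 nm fluorescence plus signal to noise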
[12] = small-molecule binders of probe aNOTCH3, primary screen, biochemical, small-molecule microarray, 635/667 nm fluorescence (AID 1120); conditions: higher = more signal;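 further: probe is a biotin-tagged antibody raised against NOTCH3 rather than NOTCH3 protein; score merges spot fluorescence near 667 nm with spot signal to noise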
[13] = small-molecule binders of probe aNOTCH2, primary screen, biochemical, small-molecule microarray, 635/667 nm fluorescence (AID 1121); conditions: higher = more signal;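 further: score merges feature fluorescence read at 667 nm with its signal to noise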
[14] = molecular target: Carbonic anhydrase 2 (Homo sapiens) (UniProt P00918); assay: CAII small-molecule binders, profiling panel, biochemical, small-molecule microarray, Alexa647-labelled CAII (AID 1122); conditions: CAII-A647 binding fluorescence, higher = more signal
[15] = COS7 lysate on small-molecule microarray, probe aHis, 635 nm (AID 1123); conditions: COS7 cell lysate, fluorescence, higher = more signal;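 further: z-score combines 667nm fluorescence intensity with signal-to-noise per printed compound spot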
[16] = compound binding in COS7 lysate, probe aLAP1, primary screen, cell lysate, small-molecule microarray (AID 1124); conditions: probe aLAP1, fluorescence, higher = more signal;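 further: lysate comes from COS7 cells expressing LAP1 and is applied at 0.3 µg/mL; score merges spot fluorescence near 667 nm with signal-to-noise over triplicate slides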
Sam68 (KHDRBS1) = assay: Sam68 small-molecule binders, primary screen, biochemical, small-molecule microarray, 635 nm fluorescence (AID 1125); conditions: small-molecule microarray binding, higher = more signal;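 further: score merges 667 nm channel intensity with signal to noise over triplicate slides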
[17] = system: Chordin-like protein 2 (CHRDL2); assay: CHRDL2 small-molecule binders, primary screen, biochemical, small-molecule microarray, 635 nm fluorescence (AID 1126); conditions: small-molecule microarray binding, fluorescence 635 nm; higher = more signal;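 further: printed compound slides probed with Chrdl2 protein at 4 µg/mL for 1 h at 4 C; score merges 667 nm emission intensity with signal to noise over three replicate slides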
[18] = molecular target: Concanavalin-A (Canavalia ensiformis) (UniProt P02866); assay: ConA small-molecule binders, primary screen, artefact control for SMM control protein annotation, biochemical, small-molecule microarray, Alexa647 label, 635 nm (AID 1127); conditions: ConA-A647 binding fluorescence, higher = more signal;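 further: z combines 667 nm emission intensity with signal-to-noise across three replicate slides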
Chain of Concanavalin-A (Canavalia ensiformis) (P02866 whole entry, looked up): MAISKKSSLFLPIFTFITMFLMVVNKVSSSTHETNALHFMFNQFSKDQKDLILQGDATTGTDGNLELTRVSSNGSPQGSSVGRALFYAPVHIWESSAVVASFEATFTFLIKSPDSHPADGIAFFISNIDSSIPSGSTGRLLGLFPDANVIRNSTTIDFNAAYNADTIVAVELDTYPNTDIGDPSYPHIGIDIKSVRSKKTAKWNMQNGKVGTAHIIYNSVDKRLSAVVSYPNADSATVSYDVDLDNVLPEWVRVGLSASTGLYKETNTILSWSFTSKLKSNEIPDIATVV

Chain of Albumin (Bos taurus) (P02769 whole entry, looked up): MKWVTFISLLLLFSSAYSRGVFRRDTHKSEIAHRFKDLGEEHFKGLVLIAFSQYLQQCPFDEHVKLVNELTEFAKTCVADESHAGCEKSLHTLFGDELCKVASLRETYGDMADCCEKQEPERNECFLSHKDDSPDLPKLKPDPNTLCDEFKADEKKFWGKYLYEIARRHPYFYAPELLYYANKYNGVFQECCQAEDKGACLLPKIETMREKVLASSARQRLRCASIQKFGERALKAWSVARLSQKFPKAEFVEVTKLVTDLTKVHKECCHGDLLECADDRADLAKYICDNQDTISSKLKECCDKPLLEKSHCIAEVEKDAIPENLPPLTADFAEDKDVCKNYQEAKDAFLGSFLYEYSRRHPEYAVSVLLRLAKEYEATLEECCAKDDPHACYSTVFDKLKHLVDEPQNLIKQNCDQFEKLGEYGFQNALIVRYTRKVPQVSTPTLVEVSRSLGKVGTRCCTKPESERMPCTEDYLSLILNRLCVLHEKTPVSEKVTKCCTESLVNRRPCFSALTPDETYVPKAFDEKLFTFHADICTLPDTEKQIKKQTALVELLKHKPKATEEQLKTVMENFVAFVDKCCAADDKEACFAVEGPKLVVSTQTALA
Chain of Alpha-bungarotoxin (Bungarus multicinctus) (P60615 whole entry, looked up): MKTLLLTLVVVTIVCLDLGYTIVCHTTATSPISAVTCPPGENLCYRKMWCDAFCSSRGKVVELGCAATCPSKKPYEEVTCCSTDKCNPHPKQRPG
Chain of Torsin-1A-interacting protein 1 (Homo sapiens) (Q5JTV8 whole entry, looked up): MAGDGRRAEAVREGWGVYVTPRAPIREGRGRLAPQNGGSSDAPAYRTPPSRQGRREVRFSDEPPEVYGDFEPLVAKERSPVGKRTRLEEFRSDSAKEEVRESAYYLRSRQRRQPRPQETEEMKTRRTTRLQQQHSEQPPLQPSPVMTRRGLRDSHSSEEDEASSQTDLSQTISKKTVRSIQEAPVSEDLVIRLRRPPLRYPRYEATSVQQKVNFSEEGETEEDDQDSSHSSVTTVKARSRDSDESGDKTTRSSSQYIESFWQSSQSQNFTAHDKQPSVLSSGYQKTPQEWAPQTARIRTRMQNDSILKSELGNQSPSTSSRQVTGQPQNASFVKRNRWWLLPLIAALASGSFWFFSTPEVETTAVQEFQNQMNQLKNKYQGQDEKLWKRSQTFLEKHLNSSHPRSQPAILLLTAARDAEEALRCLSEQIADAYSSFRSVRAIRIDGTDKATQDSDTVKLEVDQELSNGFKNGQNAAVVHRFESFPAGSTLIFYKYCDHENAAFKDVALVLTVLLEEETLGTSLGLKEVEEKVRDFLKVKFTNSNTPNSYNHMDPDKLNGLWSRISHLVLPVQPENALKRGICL
Chain of Left-right determination factor 2 (Homo sapiens) (O00292 whole entry, looked up): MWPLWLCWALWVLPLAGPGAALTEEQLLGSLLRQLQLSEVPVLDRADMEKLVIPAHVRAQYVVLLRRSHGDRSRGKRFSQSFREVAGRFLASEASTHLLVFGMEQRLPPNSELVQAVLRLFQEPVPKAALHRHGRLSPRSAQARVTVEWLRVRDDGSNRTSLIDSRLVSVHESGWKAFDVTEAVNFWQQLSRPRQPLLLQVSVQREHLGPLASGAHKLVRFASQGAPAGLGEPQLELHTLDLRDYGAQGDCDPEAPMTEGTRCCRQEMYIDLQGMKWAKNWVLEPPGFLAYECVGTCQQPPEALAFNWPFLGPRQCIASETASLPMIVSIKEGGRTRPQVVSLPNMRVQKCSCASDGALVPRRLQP

| SMILES | composite z-score [1] | z-score [2] | composite z-score [3] | composite z-score [4] | composite z-score [5] | composite z-score [6] | composite z-score [7] | composite z-score [8] | composite z-score [9] | composite z-score [10] | composite z-score (Albumin (Bos taurus)) | composite Z-score [11] | composite z-score [12] | composite z-score [13] | composite z-score [14] | composite z-score [15] | composite z-score [16] | composite z-score (Sam68 (KHDRBS1)) | composite z-score [17] | composite z-score [18] |
| --- | --- | --- | --- | --- | --- | --- | --- | --- | --- | --- | --- | --- | --- | --- | --- | --- | --- | --- | --- | --- |
| CC(C)=CCCC(C)=CCON=C1C[C@@H](O)[C@@H](O)[C@@H]2[C@@H]3C(=O)N(c4ccc(F)cc4F)C(=O)[C@@H]3CC[C@H]12 | 1.36 | 0.19 | 0.621 | -0.0184 | -0.778 | -0.124 | 0.0668 | -0.379 | 0.153 | 0.39 | 0.477 | -0.356 (inactive) | 0.164 | -0.0662 | 0.514 | 1.31 | 0.402 | 1.24 | 0.812 | 0.629 |
| CCOC(=O)[C@H](CC(C)C)NC(=O)CCC1CC(OC(=O)NCc2cccc3ccccc23)CC2(CCCC(COC(=O)NCCOc3ccccc3)O2)O1 (stereo not given in full) | 1.32 | -0.687 | 0.518 | 0.721 | -0.143 | 0.0162 | -0.253 | -0.311 | 0.556 | 0.266 | 0.496 | -0.309 (inactive) | -0.0048 | 0.0174 | 0.533 | 0.684 | 0.27 | 1.32 | 0.412 | 1.06 |
| CCOC(=O)C1=NO[C@]2(C=C(Br)C3(OCCCO3)[C@H]3O[C@H]32)C1 | -1.53 | 0.426 | 0.306 | -1.04 | -0.175 | -0.161 | -0.0879 | 0.341 | 0.194 | 0.477 | 0.653 | -0.455 (inactive) | -0.239 | -0.0907 | 0.114 | -0.263 | -0.157 | -0.638 | -0.31 | -0.586 |
| COC(=O)[C@@H]1CC[C@H](C)[C@@H](c2ccc(C)cc2)N1C(=O)c1ccc(C=NO[C@@H]2O[C@H](COC(C)=O)[C@@H](OC(C)=O)[C@H](OC(C)=O)[C@H]2OC(C)=O)cc1 | 0.918 | -0.465 | 0.368 | 0.0167 | -0.371 | -0.124 | 0.313 | -0.0208 | 0.218 | 0.884 | 0.322 | 0.265 (inactive) | -0.217 | -0.0596 | -0.0477 | 0.234 | 0.116 | 1.05 | 0.452 | 1.01 |
| CC(C)[C@@H](OCc1ccccc1)[C@H](C)C=NOC[C@@H](O)COCc1ccco1 | -0.549 | -2.38 | -1.05 | -1.71 | -1.81 | -0.204 | -0.37 | -0.577 | -1.05 | -0.0069 | -0.113 | -0.0572 (inactive) | -0.819 | -0.244 | -0.512 | 0.0121 | 0.0218 | -0.185 | -1.48 | -1.15 |
| COC(=O)[C@H](C)NC(=O)CCC1CC(OC(=O)NCc2ccc3c(c2)OCO3)CC2(CCCC(COC(=O)NCc3cccc(C(F)(F)F)c3)O2)O1 (stereo not given in full) | 0.817 | -1.79 | 1.11 | 0.601 | -0.311 | -0.113 | 0.0756 | 0.33 | 0.794 | 0.446 | 0.133 | 0.298 (inactive) | -0.0014 | -0.133 | 0.424 | 1.08 | 0.234 | 1.02 | 0.301 | 0.746 |
| CC[C@@H](c1ccccc1)n1c(=O)n2n(c1=O)[C@H]1[C@H](O)[C@@H]3O[C@@H]3C(=O)[C@H]1CC2 | 0.225 | -4.01 | 0.497 | -0.202 | -0.246 | -0.101 | -0.0474 | -0.209 | -0.113 | 0.414 | 0.208 | 0.214 (inactive) | -0.0745 | -0.135 | -0.245 | -0.372 | -0.262 | 0.0274 | 0.673 | 0.576 |
| CC(C)(C)N1C(=O)[C@H]2[C@H]3[C@H](O)[C@H](O)CC(=O)[C@H]3CC[C@H]2C1=O | 0.487 | -0.041 | 0.473 | 0.133 | -0.816 | 0.0267 | -0.186 | -0.0996 | 0.274 | 0.642 | 0.472 | 0.403 (inactive) | -0.0581 | -0.155 | 0.0658 | 0.165 | 0.206 | 0.892 | 0.357 | 0.673 |
| CC(C)=CCCC(C)=CCON=C1C[C@@H](O)[C@@H](O)[C@@H]2[C@@H]3C(=O)N(Cc4ccccc4)C(=O)[C@@H]3CC[C@@H]12 | 0.209 | 0.45 | 1.08 | -0.488 | -1.32 | -0.154 | -0.214 | -0.0709 | 0.712 | 0.398 | 0.772 | -0.349 (inactive) | -0.0395 | -0.193 | -0.148 | 0.043 | -0.0612 | 0.571 | 1.4 | 0.304 |
| Cc1cc2c(nc1C)CCCCN2CC(C)ON=C[C@@H](C)[C@H](OCc1ccccc1)C(C)C (stereo not given in full) | -0.683 | -3.07 | -0.684 | -1.4 | -0.987 | -0.224 | -0.214 | -0.415 | -1.16 | -0.916 | -0.256 | -0.77 (inactive) | -0.545 | -0.237 | -0.523 | -0.602 | -0.708 | -0.465 | -2.12 | -1.34 |
